Assay results: PubChem BioAssay (NCATS)
Records with an inconclusive call do not appear. Active and inactive are the calls of the source. Unless noted, the call rests on the fitted dose curve; in most records, active means well fitted inhibition curve with a large enough effect; inconclusive means small, poorly fitted or top-dose-only effect; inactive means flat fitted curve, though single readings scatter.

How the values were obtained:
[1] = S16 Schwann cell PMP22 intronic element beta-lactamase assay (AID 624044; calls by dose curve; further: nearly all actives have a fitted effect of over 15% in size)
Outline: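 Beta-lactamase reporter under a PMP22 intronic regulatory element in stable S16 rat Schwann cells; 24 h compound exposure. 460 nm blue signal normalized between DMSO (0%) and potassium clavulanate, with 535 nm FRET tracking viability; curves classed by r2 and response.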

[2] = test system: AS120; assay: qHTS profiling for inhibitors of Plasmodium falciparum proliferation (AID 504749); further: nearly all actives have a fitted effect of over 60% in size; conditions: P. falciparum in erythrocytes, SYBR Green DNA, 72 h; series mostly up to 28.7 µM
Outline: (§1)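 In a 72 h erythrocytic culture (37 C, humidified, 5% CO2) at 2.5% hematocrit and 0.3% starting parasitemia, compounds were tested; SYBR Green I in detergent lysis buffer stained parasite DNA overnight.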

[3] = test system: ATS189; assay: as above; conditions: P. falciparum in erythrocytes, SYBR Green DNA, 72 h; series mostly up to 28.7 µM
Outline: as §1

[4] = test system: ATS95; assay: as above; conditions: P. falciparum in erythrocytes, SYBR Green DNA, 72 h; series mostly up to 28.7 µM
Outline: as §1

[5] = test system: CP191; assay: as above; conditions: P. falciparum in erythrocytes, SYBR Green DNA, 72 h; series mostly up to 28.7 µM
Outline: as §1

[6] = test system: CP237; assay: as above; conditions: P. falciparum in erythrocytes, SYBR Green DNA, 72 h; series mostly up to 28.7 µM
Outline: as §1

[7] = test system: CP247; assay: as above; conditions: P. falciparum in erythrocytes, SYBR Green DNA, 72 h; series mostly up to 28.7 µM
Outline: as §1

[8] = test system: CP265; assay: as above; conditions: P. falciparum in erythrocytes, SYBR Green DNA, 72 h; series mostly up to 28.7 µM
Outline: as §1

[9] = test system: CP266; assay: as above; conditions: P. falciparum in erythrocytes, SYBR Green DNA, 72 h; series mostly up to 28.7 µM
Outline: as §1

[10] = test system: CP268; assay: as above; conditions: P. falciparum in erythrocytes, SYBR Green DNA, 72 h; series mostly up to 28.7 µM
Outline: as §1

[11] = test system: CP305; assay: as above; conditions: P. falciparum in erythrocytes, SYBR Green DNA, 72 h; series mostly up to 28.7 µM
Outline: as §1

[12] = test system: DFO2036; assay: as above; conditions: P. falciparum in erythrocytes, SYBR Green DNA, 72 h; series mostly up to 28.7 µM
Outline: as §1

[13] = test system: DIV30; assay: as above; conditions: P. falciparum in erythrocytes, SYBR Green DNA, 72 h; series mostly up to 28.7 µM
Outline: as §1

[14] = test system: ECU; assay: as above; conditions: P. falciparum in erythrocytes, SYBR Green DNA, 72 h; series mostly up to 28.7 µM
Outline: as §1

[15] = test system: HB3; assay: as above; conditions: P. falciparum in erythrocytes, SYBR Green DNA, 72 h; series mostly up to 28.7 µM
Outline: as §1

[16] = test system: P94_40; assay: as above; conditions: P. falciparum in erythrocytes, SYBR Green DNA, 72 h; series mostly up to 28.7 µM
Outline: as §1

[17] = test system: PAD; assay: as above; conditions: P. falciparum in erythrocytes, SYBR Green DNA, 72 h; series mostly up to 28.7 µM
Outline: as §1

[18] = test system: PC26; assay: as above; conditions: P. falciparum in erythrocytes, SYBR Green DNA, 72 h; series mostly up to 28.7 µM
Outline: as §1

[19] = test system: PC49; assay: as above; conditions: P. falciparum in erythrocytes, SYBR Green DNA, 72 h; series mostly up to 28.7 µM
Outline: as §1

[20] = test system: TAB113; assay: as above; conditions: P. falciparum in erythrocytes, SYBR Green DNA, 72 h; series mostly up to 28.7 µM
Outline: as §1

Measured: Potency

O=C(O)[C@@H](O)[C@@H](O)[C@H](O)[C@H](O)CO
inactive: [1]

C[C@]12CC[C@H]3c4ccc(O)cc4CC[C@@H]3[C@H]1CC[C@@H]2OP(=O)(O)O
inactive: [2] | [3] | [4] | [5] | [6] | [7] | [8] | [9] | [10] | [11] | [12] | [13] | [14] | [15] | [16] | [17] | [18] | [19] | [20]

N[C@@H](Cc1ccccc1)C(=O)O
inactive: [1] | [2] | [3] | [4] | [5] | [6] | [7] | [8] | [9] | [10] | [11] | [12] | [13] | [14] | [15] | [16] | [17] | [18] | [19] | [20]
